Test systems include HCT-15 colon; HT29 colon; SNB-75 CNS; SNB-19 CNS; U251 CNS; PC-3 prostate; SK-MEL-5 melanoma; UACC-62 melanoma; SK-MEL-28 melanoma; LOX IMVI melanoma.
Common to all, as to assay: NCI-60 one-dose screen, 48 h (100 = growth as untreated, 0 = no growth, -100 = all killed)
Details in all cases: 10 µM unless noted

This is part of a sample that, as a whole, favours compounds with a hit. Of some 83,000 tested, about 20% had one in any assay.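 How to read the values: 0–100, growth inhibition (40 = 60% inhibited); 0, no net growth; -100 to 0, cell death (-40 = 40% of starting cells died; -100 = all dead).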 Unmarked numbers belong to inactive results. The source made the active and inactive calls. The calls were made as follows: active = growth percent below 10; inactive = the rest.

This note sets out measurements from PubChem BioAssay (NCI).

Consider `N#CC1=C(N)Oc2c(c(N)nn2-c2ccccc2)C1c1ccc(Cl)cc1` (stereo unspecified), for which the growth in the test with HCT-15 colon was 107%; with HT29 colon it was 107%; in the test with SNB-75 CNS, 77.3%; with SNB-19 CNS, 94.7%; in the test with U251 CNS it was 94.9%; in the test on PC-3 prostate, 91.7%. Besides, the growth with SK-MEL-5 melanoma was 101%; in the test on UACC-62 melanoma, 86%; in the test with SK-MEL-28 melanoma, 100%.
With `CCN(CC)C(=O)CCCCCn1c2ccccc2c2c3c(c4c5ccccc5[nH]c4c21)C(=O)N(O)C3=O`, the growth is 45.9% in the test with HCT-15 colon; -43.7% (active) in the test on HT29 colon; 74.4% in the test with SNB-75 CNS; 47.2% with SNB-19 CNS; 10.5% with U251 CNS; 30% with PC-3 prostate. The growth with SK-MEL-5 melanoma was 25.9%; with LOX IMVI melanoma, -59% (active).
Take `COC(=O)[C@]12CC[C@@H](C)[C@H](C)[C@@H]1C1=CC(=O)[C@@H]3[C@@]4(C)C[C@@H](OC(C)=O)[C@H](OC(C)=O)[C@@](C)(COC(C)=O)[C@@H]4C(=O)C[C@@]3(C)[C@]1(C)CC2`: the growth in the test on HCT-15 colon was 38.5%; with HT29 colon, 40.4%; with SNB-75 CNS it was 55.6%; in the test with SNB-19 CNS, 57%; in the test on U251 CNS it was 40.7%; with PC-3 prostate, 2.41% (active). Moreover, the growth with SK-MEL-5 melanoma was 20%; with LOX IMVI melanoma, 50.8%.
As to `COC(=O)CCCCCn1c2ccccc2c2c3c(c4c5ccccc5[nH]c4c21)C(=O)N(O)C3=O`, the growth with HCT-15 colon was 44.1%; in the test with HT29 colon it was 24%; in the test on SNB-75 CNS, 92%; with SNB-19 CNS it was 29.9%; in the test with U251 CNS it was 10.2%; with PC-3 prostate, 34.3%. Also, the results for the growth in the test with SK-MEL-5 melanoma and with LOX IMVI melanoma were 33.1% and -65% (active), respectively.
Consider `COc1ccc(O)c(-c2cc(-c3ccc(Cl)cc3)c(C#N)c(=O)[nH]2)c1`, for which the growth in the test on HCT-15 colon was 66.5%; in the test with HT29 colon, 75.7%; in the test on SNB-75 CNS it was 62.7%; in the test on SNB-19 CNS, 69.7%; in the test on U251 CNS, 46.6%; in the test on PC-3 prostate, 55.6%. Further, the growth was 57.7% with SK-MEL-5 melanoma and 63.2% with LOX IMVI melanoma.
As for `N#CCCCCCn1c2ccccc2c2c3[nH]c(=O)[nH]c(=O)c3c3c4ccccc4n(CCCCCC#N)c3c21`, the growth with HCT-15 colon is 86.6%; in the test with HT29 colon it was 27%; with SNB-75 CNS, 26.3%; in the test on SNB-19 CNS it was 55.6%; in the test on U251 CNS, 28.9%; with PC-3 prostate it was 64.3%. Further, the growth with SK-MEL-5 melanoma was 28.6%; with LOX IMVI melanoma, 31.9%.
`COc1cccc(-c2nn(-c3ccccc3)cc2-c2ccnc(NCCNS(=O)(=O)c3cccc(F)c3)c2)c1`: the growth was 24.3% in the test on HCT-15 colon; 16.9% in the test on HT29 colon; 70.6% in the test on SNB-75 CNS; 37.2% in the test on SNB-19 CNS; 27% in the test with U251 CNS; 19.1% with PC-3 prostate. Besides, the growth in the test with SK-MEL-5 melanoma is 26.7%; in the test on LOX IMVI melanoma it was 38.3%.
In the case of `COC(=O)[C@]12CC[C@@H](C)[C@H](C)[C@@H]1C1=CC[C@@H]3[C@@]4(C)C[C@@H](O)OC[C@](C)(C=O)C4C(=O)C[C@@]3(C)[C@]1(C)CC2` (stereo partly specified), the growth with HCT-15 colon is 5.82% (active); in the test on HT29 colon, -59.3% (active); with SNB-75 CNS, 13.3%; in the test with SNB-19 CNS it was 27.1%; in the test on U251 CNS, 0.219% (active); in the test on PC-3 prostate, 5.85% (active). Also, the growth with SK-MEL-5 melanoma was -91.3% (active); in the test on LOX IMVI melanoma, -34.2% (active).
Consider `COc1ccc(C2=NN(c3nc(-c4ccc(OC)cc4)c(C#N)c(=O)n3C)C(=O)CC2)cc1`, for which the growth in the test on HCT-15 colon is 106%; in the test with HT29 colon, 109%; in the test on SNB-75 CNS, 86.5%; in the test with SNB-19 CNS, 96.7%; in the test with U251 CNS it was 100%; in the test on PC-3 prostate it was 82.4%. Moreover, the values for the growth in the test with SK-MEL-5 melanoma and in the test with LOX IMVI melanoma were 96.3% and 101%, respectively.
Take `CCCCCCCC(=O)SCC/C=C/[C@@H]1CC(=O)NCc2cccc(n2)CN(Cc2ccc3ccccc3c2)CC(=O)N[C@@H](C(C)C)C(=O)O1`: the growth is 57.8% in the test with HCT-15 colon; 14.5% with HT29 colon; 29.2% with SNB-75 CNS; 48.9% with SNB-19 CNS; 35.9% in the test on U251 CNS; 34.8% with PC-3 prostate. Moreover, the growth in the test on SK-MEL-5 melanoma was 9.24% (active); in the test with LOX IMVI melanoma, 5.42% (active).
In the case of `Clc1ccc(Cn2cc(-c3nc4ccc(Br)nc4n3Cc3ccc(Cl)cc3)c3cccnc32)cc1`, the growth in the test with HCT-15 colon is 87.2%; in the test with HT29 colon, 96.3%; with SNB-75 CNS, 64.1%; in the test on SNB-19 CNS it was 89.2%; in the test with U251 CNS, 94.8%; in the test with PC-3 prostate, 65.7%. Further, the growth in the test with SK-MEL-5 melanoma was 74.3%; with LOX IMVI melanoma it was 85.4%.
Regarding `COc1cccc(-c2nn(-c3ccccc3)cc2-c2ccnc(NCCCN)c2)c1`, the growth is 56.7% with HCT-15 colon; 86.2% in the test on HT29 colon; 45.4% in the test on SNB-75 CNS; 48.9% with SNB-19 CNS; 38.9% in the test on U251 CNS; 47.7% in the test on PC-3 prostate. Also, the growth with SK-MEL-5 melanoma is 28.5%; in the test on LOX IMVI melanoma it was 54.8%.
With `COc1ccc(/C=C/C(=O)NCC(C)O)cc1` (stereo unspecified), the growth in the test on HCT-15 colon is 102%; in the test with HT29 colon it was 95.1%; in the test on SNB-75 CNS, 84.7%; in the test on SNB-19 CNS, 109%; in the test with U251 CNS, 95.8%; in the test on PC-3 prostate it was 94.5%. Further, the growth in the test on SK-MEL-5 melanoma was 101%; in the test on LOX IMVI melanoma, 97.2%; with SK-MEL-28 melanoma, 102%.
